Experimental data: PubChem BioAssay (NCATS)
Results filed as inconclusive are left out. Calls of active or inactive are those of the source. Calls follow the shape of the dose curve; as a rule, active = well fitted curve in the direction sought with a large enough effect; inconclusive = small, poorly fitted or top-dose-only effect, or effect the other way, or another doubt; inactive = no such curve, though single readings can be large or run the other way.

biological target: Transient receptor potential cation channel subfamily V member 1 (Homo sapiens) (UniProt Q8NER1); experiment: HTS Assay for Compounds that Act as Enhancers of the Vanilloid Receptor 1 (AID 488979); details: TRPV1-expressing cells, enhancer of channel activity; series mostly up to 41.7 µM
Sequence (Q8NER1 whole entry, looked up): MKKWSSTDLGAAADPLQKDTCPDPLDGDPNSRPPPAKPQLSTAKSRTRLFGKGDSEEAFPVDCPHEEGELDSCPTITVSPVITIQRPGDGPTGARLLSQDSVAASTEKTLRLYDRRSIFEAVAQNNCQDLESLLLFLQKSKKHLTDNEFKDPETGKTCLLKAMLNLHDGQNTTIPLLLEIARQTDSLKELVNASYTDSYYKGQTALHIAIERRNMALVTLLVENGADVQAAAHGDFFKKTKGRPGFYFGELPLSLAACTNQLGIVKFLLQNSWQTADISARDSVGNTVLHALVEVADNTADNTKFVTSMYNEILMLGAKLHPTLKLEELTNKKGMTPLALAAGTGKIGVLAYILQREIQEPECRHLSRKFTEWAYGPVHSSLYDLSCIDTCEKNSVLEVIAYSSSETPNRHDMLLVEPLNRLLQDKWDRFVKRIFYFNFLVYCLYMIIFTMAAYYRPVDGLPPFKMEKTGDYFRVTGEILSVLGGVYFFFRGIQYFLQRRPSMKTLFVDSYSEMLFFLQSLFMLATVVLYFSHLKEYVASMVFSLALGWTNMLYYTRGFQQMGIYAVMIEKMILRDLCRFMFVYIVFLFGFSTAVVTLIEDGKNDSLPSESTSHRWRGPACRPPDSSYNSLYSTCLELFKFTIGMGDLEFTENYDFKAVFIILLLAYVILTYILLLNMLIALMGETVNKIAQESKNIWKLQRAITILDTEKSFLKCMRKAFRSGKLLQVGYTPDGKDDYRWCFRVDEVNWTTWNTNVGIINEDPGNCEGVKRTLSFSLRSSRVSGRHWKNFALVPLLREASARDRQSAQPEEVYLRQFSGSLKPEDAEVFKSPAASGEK
From the text: The transient receptor potential ion channel, family V, number 1, (TRPV1) is one of the most important molecular transducers of painful stimuli and a potential target for analgesic drug development. Although recent clinical trials with orthosteric antagonists have not produced a successful drug because of a hyperthermia side effect and their tendency to block thermal noxious pain, this ion channel is undeniably well placed in the pain pathway, and the idea of blocking pain signals before they enter the CNS is an excellent concept and of proven efficacy when TRPV1 agonists are used. We propose a new approach involving allosteric modulation to impose an activity-dependent constraint within the context of inflammation and tissue damage that would alter the responsiveness of the channel in a way that an orthosteric vanilloid antagonist cannot achieve. We believe that the allosteric modulator approach has not been explored for this target.
The main goal of this proposal is to identify additional, new, potent allosteric modulators of TRPV1 that can be used to investigate TRPV1 function. Our recent report provides evidence of proof of concept, but the compounds are just at the edge of utility in terms of potency. […] The question of whether they can be used as analgesic agents is complex, but if suitable compounds are identified then testing for analgesic properties will be conducted.
Upon TRPV1 activation in TRPV1 cells, the channel opens and extracellular cations flow through the channel into the cytosol. A calcium binding dye (Fluo-8) becomes fluorescent when bound to calcium. This dye is pre-loaded into cells and is used as a marker for calcium influx.
The amount of accumulated calcium is precisely quantified using the FDSS kinetic reader and the calcium dye.
For the HTS assay, freshly prepared cells are plated at a density of 2000/well in 3 ul medium in 1536-well plates and cultured overnight at 35.5C. Cells will be loaded with 1 ul of the homogeneous calcium dye (ABD Bioquest) at room temperature for 40 to 90 minutes. Plates will be loaded into the FDSS kinetic reader and a 1 sec / cycle for 10 second baseline signal will be measured. Compound library will then be added with a pintool at 23 nl and measured kinetically for 3 minutes. This portion of the read is considered the agonist portion of the screen. Following the 3 minutes of incubation, an on board pipettor will deliver 1 ul of capsaicin for a final concentration equal to the EC20. Signal will be measured kinetically for an additional 2 minutes. This portion of the read is considered the allosteric enhancer portion of the screen.
The FDSS reader has a standard filter set capable of measuring calcium bound Fluo-8 (ex=480 and em=520 nm).

SMILES	outcome
CCc1c(C(=O)OC)ncc2[nH]c3cc(OC)c(OC)cc3c12	inactive
C=CCN1CC[C@@]2(C)c3cc(O)ccc3CC1[C@@H]2C	inactive
CCCN1CCC[C@@H](c2cccc(C#N)c2)C1	inactive
C[C@H]1C2Cc3ccc(O)cc3[C@]1(C)CCN2CC1CC1	inactive
CC(C)[C@@]1(NC(=O)[C@@H]2C[C@@H]3c4cccc5[nH]cc(c45)C[C@H]3N(C)C2)O[C@@]2(O)C3CCCN3C(=O)[C@H](Cc3ccccc3)N2C1=O (stereo not given in full)	inactive
CCCC[N+]1(C)C2CC(OC(=O)C(CO)c3ccccc3)CC1C1OC12 (stereo not given)	inactive
CN1CCC23CCCC[C@H]2C1Cc1ccc(O)cc13 (stereo not given in full)	inactive
CN1C[C@@H](CS(=O)(=O)N(C)C)C[C@@H]2c3cccc4c3c(cn4C)C[C@H]21	inactive
Nc1ncnc2c1ncn2[C@@H]1O[C@H](COP(=O)(O)CP(=O)(O)OP(=O)(O)O)[C@H](O)[C@H]1O	inactive
CC12CCC3C(CCC4=C(O)C(=O)CCC43C)C1CCC2=O (stereo not given)	inactive
C[C@@H]1O[C@@H](O[C@H]2C[C@@H](O)[C@]3(CO)[C@H]4[C@H](O)C[C@]5(C)[C@@H]([C@@H]6COC(=O)C6)CC[C@]5(O)[C@@H]4CC[C@]3(O)C2)[C@H](O)[C@H](O)[C@H]1O	inactive
C[C@]12CC[C@@H](O)CC1CCC1C2CC[C@]2(C)C(=O)CC[C@@H]12 (stereo not given in full)	inactive
C#CCN(C)C(C)Cc1ccccc1 (stereo not given)	inactive
CC[C@@H](CO)NC(=O)[C@H]1C=C2c3cccc4c3c(cn4C)C[C@H]2N(C)C1	inactive
CCCN1CCC[C@@H]2Cc3n[nH]cc3C[C@H]21	inactive
CCCN1CCc2cc(O)cc3c2C1Cc1ccc(O)c(O)c1-3 (stereo not given)	inactive
CCC(CO)NC(=O)[C@@H]1C=C2c3cccc4[nH]cc(c34)C[C@H]2N(C)C1 (stereo not given in full)	inactive
CC1Cc2cc3c(cc2C(c2ccc(N)cc2)=NN1)OCO3 (stereo not given)	inactive
COc1ccc2c(c1O)-c1cccc3c1C(C2)N(C)CC3 (stereo not given)	inactive
CCCN(CCC)[C@@H]1CCc2c(F)ccc(O)c2C1	inactive

SMILES	outcome
CC(C)(O)C1C2OC(=O)C1[C@]1(O)C[C@H]3O[C@]34C(=O)O[C@H]2[C@]14C (stereo not given in full) (tested in a mixture with another compound)	inactive
CCCN(CCC)C(=O)Cc1c(-c2ccc(Cl)cc2)nc2c(Cl)cc(Cl)cn12	inactive
C[N+]1(C)C2CC(OC(=O)C(CO)c3ccccc3)CC1C1OC12 (stereo not given)	inactive
C[C@H]1OC[C@@H](C[N+](C)(C)C)O1	inactive
NNCc1cccc(O)c1	inactive
CCCN1CCCC(c2cccc(O)c2)C1 (stereo not given)	inactive
CCCN1CCc2cccc3c2C1Cc1ccc(O)c(O)c1-3 (stereo not given)	inactive
CCN1C[C@]2(C)CC[C@H](O)[C@@]34[C@@H]5C[C@@H]6[C@@H](OC)C[C@@](O)(C5[C@H]6O)[C@@H](C[C@@H]23)[C@@H]14	inactive
NCC#Cc1ccccc1	inactive
COC(=O)C(N)CCCN=C(N)N[N+](=O)[O-] (stereo not given)	inactive
CCN(CC)C(=O)N[C@@H]1C[C@@H]2c3cccc4[nH]cc(c34)C[C@H]2N(C)C1	inactive
COc1cc(C[C@@H](C)N)c(OC)cc1I	inactive
O=C(O)C1C2CCC(O2)C1C(=O)O (stereo not given)	inactive
COc1cc(C=C(C#N)C#N)cc(O)c1O	inactive
COc1ccc2c3c1O[C@H]1C(=O)CC[C@@]4(O)C(C2)N(CC2CC2)CCC314 (stereo not given in full)	inactive
NC(Cn1ccc(=O)[nH]c1=O)C(=O)O (stereo not given)	inactive
Oc1cc2c(cc1O)[C@H]1c3ccccc3CNC1CC2 (stereo not given in full)	inactive
CCNC(=O)[C@H]1O[C@@H](n2cnc3c(N)ncnc32)[C@H](O)[C@H]1O	inactive
Oc1ccc2c3c1O[C@H]1[C@@H](O)CC[C@@]4(O)C(C2)N(CC2CCC2)CCC314 (stereo not given in full)	inactive
C[C@]12CC[C@H](OS(=O)(=O)O)CC1=CCC1C2CC[C@]2(C)C(=O)CC[C@@H]12 (stereo not given in full)	inactive
